# Compound activity: PubChem BioAssay, National Center for Advancing Translational Sciences (NCATS)
# HT1080-NT tox: kills 2HG-producing HT-1080-NT fibrosarcoma cells; HT-1080-NT fibrosarcoma viability, CellTiter-Glo ATP luminescence, 48 h; Potency, µM (series often up to 46.1 µM), for the others: top-dose activity, negative = less viability, hits mostly cytotoxic; hit rate 1.6% among 360,000; AID 686970;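 also: NT is the 2HG producing partner of a matched IDH1 knockdown line; 0% = DMSO-treated cells and -100% = media-only wells without cells; nearly all actives have a fitted effect of over 55% in size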
#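 Compounds were tested in concentration-response format on HT-1080-NT cells for 48 hours at 37 degrees C. Cell viability came from CellTiter-Glo luminescence; curves were classified by r2, response magnitude and activity.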
# KB-3-1 tox: KB-3-1 parental cell cytotoxicity; KB-3-1 viability, CellTiter-Glo ATP luminescence, 72 h; Potency, µM (series often up to 46.1 µM), most hits filed as cytotoxic; hit rate 1.4% among 400,000; also: % is scaled to controls: 0 for no effect and ±100 for the full control effect; nearly all actives have a fitted effect of over 60% in size
#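 KB-3-1 parental drug-naive adenocarcinoma cells in DMEM/10% FBS, incubated 72 h at 37 C with pin-transferred compounds across a concentration series. Viability by CellTiter-Glo luminescence; concentration-response curves fitted after normalization.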
# HT1080 IDH1KD tx: kills HT-1080 cells with IDH1 knockdown | HT-1080 IDH1 knockdown viability, ATP luminescence, 48 h | Potency, µM (series often up to 46.1 µM), for inactives: at the highest dose activity, negative = toxicity, hits mostly cytotoxic | hit rate 2% among 360,000 | AID 686971;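 also: 0% = DMSO wells and -100% = cell-free medium wells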
#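 Viability of IDH1-knockdown HT-1080 fibrosarcoma cells was assessed by CellTiter-Glo after 48 h at 37 °C with titrated compound; concentration-effect curves were classified by fit quality and response size.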
# MCF10A rereplic: inducers of DNA re-replication in MCF 10A breast cells | hit rate 2.9% among 350,000 | Potency, µM (series often up to 46.1 µM), inactives show top-dose activity, positive = re-replication, most hits filed as activators | MCF 10A DNA re-replication, Hoechst nuclear intensity, 48 h; also: % of control where 0% means no effect; nearly all actives have a fitted effect of over 50% in size
# KB-V1 cytotox: KB-V1 MDR subline cytotoxicity | Potency, µM (titrated, usually from 46.1 µM), hits mostly cytotoxic | hit rate 3.4% among 400,000 | KB-V1 MDR cells viability, CellTiter-Glo, 72 h; also: % is scaled to controls: 0 for no effect and ±100 for the full control effect; nearly all actives have a fitted effect of over 60% in size
#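 Cytotoxicity toward P-gp-expressing KB-V1 cells was determined as loss of CellTiter-Glo luminescence after 72 h at 37 degrees C. Compounds were tested in quantitative HTS format across a concentration range, with curves fitted to normalized data.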
# SW480 rereplic: inducers of DNA re-replication in SW480 colon cancer cells. AID 624297. Potency, µM (doses to about 46.1 µM), inactives show at the top dose re-replication activation, hits mostly activators. hit rate 1.8% among 340,000. SW480 DNA re-replication, Hoechst DNA content imaging, 48 h; also: % of control where 0% means no effect; nearly all actives have a fitted effect of over 55% in size
#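 DNA re-replication was detected as more nuclei of elevated Hoechst intensity after 48 hr exposure to compound (23 nL pinned per well of 250 cells).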
# * = called active by the depositor; i = inactive; ? = inconclusive; . = no result given; ! = a repeat was not active; [ ] = another dose, or the depositor's remark. Sampled rows, rich in hits. Any-hit rate of the full collection: about 8%. Calls follow the shape of the dose curve; as a rule, active = well fitted curve in the direction sought with a large enough effect; inconclusive = small, poorly fitted or top-dose-only effect, or another doubt; inactive = no such curve, though single readings can be large; an effect the other way counts as inactive or inconclusive. Potency is read from the fitted curve at half-maximal effect.
SMILES,HT1080-NT tox,KB-3-1 tox,HT1080 IDH1KD tx,MCF10A rereplic,KB-V1 cytotox,SW480 rereplic
O=C(NCC1CCCO1)c1ccc(Cl)c(NS(=O)(=O)c2ccc(F)cc2)c1 (stereo not given),0%,i,0%,.,?,.
CSc1nc2ccc3nc(NC(=O)c4ccc(C)cc4)sc3c2s1,23%,i,11%,-7%,i,-3%
Cc1cccc(NC(NC(=O)c2ccccc2[N+](=O)[O-])C(Cl)(Cl)Cl)c1 (stereo not given),10%,i,0%,-3%,23µM*,4%
Cc1ccc2onc(CC(=O)N3CCN(c4cccc(C)c4C)CC3)c2c1,.,i,.,.,i,.
CC1=C(C(=O)N2CCCCCC2)CC(CC(=O)NCc2cccs2)C(=O)N1CCC1=CCCCC1 (stereo not given),1%,i,9%,.,?,.
COCCNC(=O)c1c[nH]c2ccc(S(=O)(=O)N3CCc4ccccc43)cc2c1=O,2.3µM*,?,2.3µM*,-7%,i,-3%
O=C(Nc1ccccc1-c1nnc(SCc2ccc(Cl)cc2)o1)c1ccccc1,-2%,i,-6%,16%,?,-2%
O=C(Nc1ccc(N2CCC(c3ccccc3)C2)c(C(=O)O)c1)c1ccc(Cl)cc1 (stereo not given),.,i,.,.,i,.
CC(Sc1nc(-c2ccc(F)cc2)cs1)C(=O)N1c2ccccc2CC1C (stereo not given),?,i,?,21µM*,?,?
Cc1cccc(/C=N\Nc2cn[nH]c(=O)c2Cl)c1,-10%,i,?,23%,4.1µM*,1%
O=Cc1cc(-c2ccccc2)[nH]c1-c1ccccc1,21%,i,20%,6.5µM*,i,-5%
Cc1c(C(=O)OCc2ccccc2)[nH]c2c1C(=O)CC(c1ccco1)C2 (stereo not given),?,0.58µM*,1.3µM*,?,?,?
CC1(C(=O)NS(=O)(=O)c2cccc(C#N)c2)CCN1C(=O)C/C=C/c1ccccc1 (stereo not given),19%,i,13%,.,i,.
O=C(NCc1ccccc1)c1cccc(NC(=O)c2ccco2)c1,?,10µM*,4.1µM*,?,8.2µM*,-153%
CC(C)(C)c1ccc(/C=C/C(=O)N2CCCCC2)cc1,-12%,i,-7%,?,i,12%
Cc1ccc(-c2nn3c(C)nnc3c3ccccc23)cc1S(=O)(=O)NC(C)c1ccccc1 (stereo not given),?,?,?,?,i,?
COc1cc(SC)ccc1C(=O)Nc1nc2ccccc2[nH]1,1.6µM*,2.9µM*,1.5µM*,10%,?,-2%
COc1cccc(N2CN(C3CCCCC3)CNC2=S)c1,6%,?,1%,?,i,?
CCOC(=O)c1cc(C)sc1NC(=O)c1ccc(Cl)s1,?,i,21%,3.3µM*,i,1%
CCOC(=O)c1c(NC(=O)C2COc3ccccc3O2)sc2c1CC(C)(C)NC2(C)C (stereo not given),?,?,16µM*,?,i,?
C(=Cc1c[nH]c2ccccc12)c1nccc2ccccc12,?,?,?,1.6µM*,?,6.5µM*
COCCOC(=O)C1=C(C)NC(=O)NC1c1cn(-c2ccccc2)nc1-c1ccccc1 (stereo not given),.,i,.,.,i,.
CC(=O)c1ccc(OCC(O)Cn2nnc3ccccc32)cc1 (stereo not given),-26%,i,7%[9.24 µM],-2%,i,?
COc1ccc(OC)c(C2C(C#N)=C(N)Oc3cc(N)ccc32)c1 (stereo not given),-3%,?,3%,-180%[0.0737 µM],?,?
Cc1ccc(N2CCN(C(=O)c3[nH]c(C(F)(F)F)nc3-c3ccccc3)CC2)cc1,-23%,i,-28%,.,i,.
SMILES,HT1080-NT tox,KB-3-1 tox,HT1080 IDH1KD tx,MCF10A rereplic,KB-V1 cytotox,SW480 rereplic
Fc1ccccc1N1CCN(c2ncc3c(n2)CCN(Cc2cc(Br)cs2)C3)CC1,.,i,.,.,i,.
CCc1ccc(/C=N/NC(=O)c2cc(-c3ccncc3)nc3ccccc23)s1,?,4.6µM*,?,1µM*,i,3.7µM*
O=C(C[C@H]1C[C@H](C(=O)N2CCCCC2)[C@@]2(CCc3ccccc3)c3[nH]c4ccc(Cl)cc4c3CCN2C1=O)NCCC1=CCCCC1,7%,i,5%,-14%,i,1%
C=CCn1c(=O)c2ccccc2n2c(SCC(=O)c3ccccc3)nnc12,-3%,i,0%,10%,i,-6%
COc1ccc(Cn2c(=O)[nH]c3cc(C(=O)N4CCN(c5ccccc5F)CC4)ccc3c2=O)cc1,5%,i,-5%,28%,i,-2%
CC(=O)Nc1ccc(C(=O)Nc2ccc(-c3nc4ccccc4[nH]3)cc2)cc1,.,i,.,.,?,.
O=C(c1cccc(Br)c1)c1cn(-c2ccccc2)nc1C(=O)c1ccccc1,8%,i,4%,2%,12µM*,6%
Cc1cc(C)n2nc(C(=O)OCC(=O)c3ccccc3)nc2n1,-4%,i,-29%,?,i,8.2µM*
O=C1CCN(Cc2ccccc2)S(=O)(=O)c2c(F)cc(F)cc21,0%,i,-2%,?,?,-1%
COc1ccc(NC(=O)c2nc(SC)ncc2Cl)cc1,3%,i,10%,7%,i,-7%
COc1ccc(O)c(-c2cc(-c3ccc(F)cc3)n[nH]2)c1,?,i,23µM*,?,i,2%
COc1ccc(NC(=O)c2ccc(Br)o2)cc1,-3%,i,9%,-7%,i,-9%
CCOC(=O)C1=C(C)N=c2s/c(=C\c3ccc(OCC(=O)O)cc3)c(=O)n2C1c1ccc(OC(C)C)cc1 (stereo not given),-22%,i,-21%,15µM*,?,-40%
COc1ccc(C2CCCCCN2C(=O)C2CCN(S(=O)(=O)c3cccc(C(C)=O)c3)CC2)cc1 (stereo not given),-6%,i,-3%,0%,18µM*,?
CCNc1nc(C)c2cc(Br)c(=O)n(CC)c2n1,2.9µM*,?,2.1µM*,?,6.5µM*,-1%
O=C(CCCN1C(=O)c2cccc3cccc(c23)C1=O)N1CCN(c2ccccc2O)CC1,-4%,?,1%,?,6.5µM*,-38%
CC(CN1CCN(CC(C)C(=O)c2ccccc2)CC1)C(=O)c1ccccc1 (stereo not given),-5%,i,2%,7%,i,2%
Cc1ccnc(NS(=O)(=O)c2ccc3ccccc3c2)n1,11%,i,-2%,4%,?,-6%
C/C=C/c1ccc(OCCOc2cc(C=O)ccc2OC)c(OC)c1,-22%,i,-13%,29%,15µM*,3%
